Source: PubChem BioAssay (NCATS)
Results filed as inconclusive are left out. A call without a number means that no potency is given here. Calls of active or inactive are those of the source. Unless noted, the call rests on the fitted dose curve; in most records, active means well fitted curve in the direction sought with a large enough effect; inconclusive means small, poorly fitted or top-dose-only effect, or another doubt; inactive means no such curve, though single readings can be large; an effect the other way counts as inactive or inconclusive.

How the values were obtained:
[1] = target: Ubiquitin carboxyl-terminal hydrolase 1 (Homo sapiens) (UniProt O94782); assay: Inhibitors of USP1/UAF1: Pilot qHTS (AID 504865); conditions: purified USP1/UAF1, Ub-rhodamine cleavage fluorescence; series mostly up to 114 µM;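 further: rhodamine fluorescence freed from ubiquitin-rhodamine substrate followed over time; top concentration of the series differs between compounds; nearly all actives have a fitted effect of over 35% in size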
Ubiquitin carboxyl-terminal hydrolase 1 (Homo sapiens), sequence (O94782 whole entry, looked up): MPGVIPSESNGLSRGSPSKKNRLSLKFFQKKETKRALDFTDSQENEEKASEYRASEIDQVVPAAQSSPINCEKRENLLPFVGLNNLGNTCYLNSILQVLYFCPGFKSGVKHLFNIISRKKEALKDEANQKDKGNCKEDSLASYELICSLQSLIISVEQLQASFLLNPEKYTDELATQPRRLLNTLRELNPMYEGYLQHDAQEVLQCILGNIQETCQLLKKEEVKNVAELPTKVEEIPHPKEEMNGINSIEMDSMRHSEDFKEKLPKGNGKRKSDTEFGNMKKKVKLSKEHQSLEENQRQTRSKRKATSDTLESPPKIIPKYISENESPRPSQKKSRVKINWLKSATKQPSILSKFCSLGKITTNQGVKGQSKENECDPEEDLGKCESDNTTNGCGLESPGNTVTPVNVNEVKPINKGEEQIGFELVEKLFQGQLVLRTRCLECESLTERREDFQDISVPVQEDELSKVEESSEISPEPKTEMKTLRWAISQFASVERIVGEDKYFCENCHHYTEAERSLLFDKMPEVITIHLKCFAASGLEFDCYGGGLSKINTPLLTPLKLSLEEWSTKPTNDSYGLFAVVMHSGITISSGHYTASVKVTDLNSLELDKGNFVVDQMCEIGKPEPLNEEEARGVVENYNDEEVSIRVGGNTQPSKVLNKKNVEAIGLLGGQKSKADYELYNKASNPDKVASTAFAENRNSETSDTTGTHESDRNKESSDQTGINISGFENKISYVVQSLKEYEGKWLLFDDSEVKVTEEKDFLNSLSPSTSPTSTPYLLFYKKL
Outline: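 Deubiquitinase activity followed as kinetic rhodamine fluorescence release from 150 nM Ub-Rho. 1 nM USP1/UAF1 with compound, after 15 min room-temperature preincubation, in HEPES pH 7.8 buffer containing TCEP, EDTA, BSA and Tween-20.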

[2] = target: Luciferin 4-monooxygenase (Photinus pyralis) (UniProt P08659); assay: Biochemical firefly luciferase enzyme assay for NPC (AID 624030);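 further: purified P. pyralis luciferase at 10 nM with luciferin and ATP substrate; nearly all actives have a fitted effect of over 70% in size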; conditions: purified P. pyralis luciferase, luminescence, 5 min; series mostly up to 58.6 µM
Luciferin 4-monooxygenase (Photinus pyralis), sequence (P08659 whole entry, looked up): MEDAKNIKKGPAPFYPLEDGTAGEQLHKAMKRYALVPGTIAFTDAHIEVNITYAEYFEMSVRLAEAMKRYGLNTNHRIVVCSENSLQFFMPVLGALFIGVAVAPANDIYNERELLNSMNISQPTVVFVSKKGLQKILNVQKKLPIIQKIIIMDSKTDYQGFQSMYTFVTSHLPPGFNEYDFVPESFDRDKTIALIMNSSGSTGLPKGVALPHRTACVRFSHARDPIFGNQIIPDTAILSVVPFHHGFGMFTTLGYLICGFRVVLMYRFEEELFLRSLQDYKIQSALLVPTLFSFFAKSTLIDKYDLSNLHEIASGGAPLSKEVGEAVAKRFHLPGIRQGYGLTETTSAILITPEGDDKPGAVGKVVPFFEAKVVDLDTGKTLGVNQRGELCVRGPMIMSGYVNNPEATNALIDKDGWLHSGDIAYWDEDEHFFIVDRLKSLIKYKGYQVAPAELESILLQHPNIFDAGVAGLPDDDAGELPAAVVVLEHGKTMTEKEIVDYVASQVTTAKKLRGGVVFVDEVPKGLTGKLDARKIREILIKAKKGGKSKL
Outline: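 Counter-screen for direct inhibition of the luciferase enzyme by approved-drug library compounds, run at 10 nM enzyme in 50 mM Tris acetate (final). Luminescence was read within 5 min of enzyme-buffer addition and normalized to PTC124 versus DMSO (0%).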

[3] = S16 Schwann cell viability assay (CellTiter-Glo assay) (AID 624031); conditions: S16 rat Schwann cells viability, 24 h; series mostly up to 57.5 µM;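 further: native untransfected S16 rat Schwann cells; cellular ATP luminescence as a viability measure; nearly all actives have a fitted effect of over 70% in size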
Outline: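 Cells were seeded at 500-750 per well in phenol red-free DMEM with 10% FBS and left overnight. Compounds or DMSO were pinned in, incubation ran 24 h at 37 °C/5% CO2, then CellTiter-Glo reagent was added and luminescence measured.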

[4] = S16 Schwann cell PMP22 intronic element firefly luciferase assay (AID 624032); conditions: S16 rat Schwann cells, PMP22 element FLuc, 24 h; series mostly up to 57.5 µM; further: nearly all actives have a fitted effect of over 30% in size
Outline: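 Rat S16 Schwann cells stably carrying a PMP22 intronic element-driven Fluc reporter were seeded overnight, then exposed to compounds for 24 h at 37 °C. Luminescence was normalized to PTC124 (positive control) and DMSO (0% activity).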

[5] = S16 Schwann cell PMP22 intronic element beta-lactamase assay (AID 624044; calls by dose curve; further: nearly all actives have a fitted effect of over 15% in size); conditions: S16 rat Schwann cells, PMP22 element beta-lactamase FRET, 24 h; series mostly up to 38.3 µM
Outline: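 Rat S16 Schwann cells with beta-Lac driven by a PMP22 intronic element, compound-treated 24 h at 37 °C. LiveBLAzer FRET B/G read: 460 nm normalized to potassium clavulanate vs DMSO; 535 nm FRET as viability; concentration-effect curves classified.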

[6] = test system: 3D7; assay: qHTS profiling for inhibitors of Plasmodium falciparum proliferation (AID 504749); further: nearly all actives have a fitted effect of over 60% in size; further: potency means the concentration at half of the fitted maximal effect; conditions: P. falciparum in erythrocytes, SYBR Green DNA, 72 h; series mostly up to 28.7 µM
Outline: (§1)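 Parasite proliferation within erythrocytes, 72 h exposure. Endpoint: SYBR Green I fluorescence after overnight lysis at room temperature. Controls: 0.29 uM artemisinin, DMSO.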

[7] = test system: 7G8; assay: as above; conditions: P. falciparum in erythrocytes, SYBR Green DNA, 72 h; series mostly up to 28.7 µM
Outline: as §1

[8] = test system: AA1029; assay: as above; conditions: P. falciparum in erythrocytes, SYBR Green DNA, 72 h; series mostly up to 28.7 µM
Outline: as §1

[9] = test system: CP192; assay: as above; conditions: P. falciparum in erythrocytes, SYBR Green DNA, 72 h; series mostly up to 28.7 µM
Outline: as §1

[10] = test system: CP203; assay: as above; conditions: P. falciparum in erythrocytes, SYBR Green DNA, 72 h; series mostly up to 28.7 µM
Outline: as §1

[11] = test system: CP247; assay: as above; conditions: P. falciparum in erythrocytes, SYBR Green DNA, 72 h; series mostly up to 28.7 µM
Outline: as §1

[12] = test system: CP260; assay: as above; conditions: P. falciparum in erythrocytes, SYBR Green DNA, 72 h; series mostly up to 28.7 µM
Outline: as §1

[13] = test system: CP286; assay: as above; conditions: P. falciparum in erythrocytes, SYBR Green DNA, 72 h; series mostly up to 28.7 µM
Outline: as §1

[14] = test system: DFO2036; assay: as above; conditions: P. falciparum in erythrocytes, SYBR Green DNA, 72 h; series mostly up to 28.7 µM
Outline: as §1

[15] = test system: DIV14; assay: as above; conditions: P. falciparum in erythrocytes, SYBR Green DNA, 72 h; series mostly up to 28.7 µM
Outline: as §1

[16] = test system: Dd2; assay: as above; conditions: P. falciparum in erythrocytes, SYBR Green DNA, 72 h; series mostly up to 28.7 µM
Outline: as §1

[17] = test system: ICS; assay: as above; conditions: P. falciparum in erythrocytes, SYBR Green DNA, 72 h; series mostly up to 28.7 µM
Outline: as §1

[18] = test system: N140; assay: as above; conditions: P. falciparum in erythrocytes, SYBR Green DNA, 72 h; series mostly up to 28.7 µM
Outline: as §1

[19] = test system: PC49; assay: as above; conditions: P. falciparum in erythrocytes, SYBR Green DNA, 72 h; series mostly up to 28.7 µM
Outline: as §1

[20] = test system: TAB165; assay: as above; conditions: P. falciparum in erythrocytes, SYBR Green DNA, 72 h; series mostly up to 28.7 µM
Outline: as §1

SMILES	Potency [1]	outcome [2]	Potency [3]	Potency [4]	outcome [5]	Potency [6]	Potency [7]	Potency [8]	Potency [9]	Potency [10]	Potency [11]	Potency [12]	Potency [13]	Potency [14]	Potency [15]	Potency [16]	Potency [17]	Potency [18]	Potency [19]	Potency [20]
CC1(C)S[C@@H]2[C@H](NC(=O)Cc3ccccc3)C(=O)N2[C@@H]1C(=O)O	inactive	inactive	inactive	inactive	inactive	inactive	inactive	inactive	inactive	inactive	inactive	inactive	inactive	inactive	inactive	inactive	inactive	inactive	inactive	inactive
Cc1onc(-c2c(F)cccc2Cl)c1C(=O)N[C@@H]1C(=O)N2[C@H]1SC(C)(C)[C@H]2C(=O)O	inactive	inactive	inactive	inactive	inactive	inactive	inactive	inactive	inactive	inactive	inactive	inactive	inactive	inactive	inactive	inactive	inactive	inactive	inactive	inactive
CC(C)(C)c1ccc(CN2CCN([C@H](c3ccccc3)c3ccc(Cl)cc3)CC2)cc1	inactive	inactive	inactive	inactive	inactive	6.31 µM (active)	3.55 µM (active)	8.91 µM (active)	–	–	–	7.08 µM (active)	4.47 µM (active)	–	15.1 µM (active)	8.91 µM (active)	2.51 µM (active)	7.08 µM (active)	–	7.94 µM (active)
C[C@H](CCC(=O)O)[C@H]1CC[C@@H]2[C@H]3[C@@H](C[C@@H](O)[C@]21C)[C@]1(C)CC[C@H](O)C[C@@H]1C[C@@H]3O	inactive	inactive	inactive	inactive	inactive	inactive	inactive	inactive	inactive	inactive	inactive	inactive	inactive	inactive	inactive	inactive	inactive	inactive	inactive	inactive
